Our source for the growth values is PubChem BioAssay (NCI).

Compounds without any hit were thinned out: in the full panel of roughly 83,000, 20% have a hit.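 Testing used 96-well plates and a 48-hour single-concentration exposure. Example: -40 means 40% of the starting cells died.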 Calls of active or inactive are those of the source. Rule for the calls: active = growth percent below 10; inactive = the rest.

This assay deals with HL-60(TB) leukemia. Nature of the assay: NCI-60 one-dose screen, 48 h (100 = growth as untreated, 0 = no growth, -100 = all killed). To be noted: 10 µM unless noted.
As for `COc1ccc(/C=N\N2CCOCC2)cc1OC1CCCC1`, the growth is 104% (inactive).

Regarding `Cc1cc(Cl)c2ccc(N(C)C)cc2n1`, the growth is 93.6% (inactive).

With `CC1(C)CC[C@]2(C(=O)Nc3ccccn3)CC[C@]3(C)C(=CC[C@@H]4[C@@]5(C)C/C(=C/c6cccnc6)C(=O)C(C)(C)[C@@H]5CC[C@]43C)[C@H]2C1`, the growth is 1.84% (active).

As to `CC(=O)Nc1sc2c(c1-c1nc3ccccc3s1)CNC2`, the growth is 28.4% (inactive).

Consider `COc1ccc(-c2nc(-c3nc4cc(Cl)c(F)cc4[nH]3)c3ccccn23)cc1`, for which the growth is 46.4% (inactive).

Turning to `Cc1cc(C)nc(SC2=C(Nc3cc(Cl)ccc3O)C(=O)N(Cc3ccccc3)C2=O)n1`, the growth is 85.3% [30 µM] (inactive).

Regarding `Cc1c(C(=O)Nc2ccccc2F)sc2c(=O)[nH]cnc12`, the growth is 83.2% (inactive).

Consider `COc1ccc(C(C)=O)cc1S(N)(=O)=O`, for which the growth is 74.7% (inactive).

As to `CCC(C)(C)C(=O)O[C@H]1C[C@@H](C)C=C2C=C[C@H](C)[C@H](CC[C@@H]3CC(SCCN)CC(=O)O3)[C@H]21` (stereo not given in full), the growth was 37.6% (inactive).

Regarding `CCN(CC)CCOc1nc2ccc(OC)cc2c2c1-c1ccc(OC)cc1C2=O`, the growth was 19.2% (inactive).

As to `CCN(CC)CCOc1ccc2ccc(=O)oc2c1`, the growth was 3.42% (active).

Turning to `O=[N+]([O-])c1ccc(N/N=C\c2cc(Cl)ccc2O)nc1`, the growth was -2.47% (active).

Take `Cc1ccc(C(=O)/C=C/c2ccccc2)s1`: the growth is 97.1% (inactive).

In the case of `COc1ccc(Cn2cc3c(c2-c2ccccc2)CCc2cnoc2-3)cc1`, the growth is 4.48% (active).

With `Cc1ccc2c(c1)Nc1ccc(C)cc1C2(C)C`, the growth was 81% (inactive).

For the molecule `Cn1cc(-c2noc(-c3cn(C)c4ncc(Br)cc34)n2)c2cc(Cl)ccc21`, the growth was 102% (inactive).

With `CCCCCCCCCCCCCCCCCCSC(=N)N`, the growth was 46% (inactive).

Take `Cc1ccc(NC(=O)c2cc(-c3nc4ccccc4s3)c(=O)n(NS(=O)(=O)c3ccc(Cl)cc3)c2N)cc1`: the growth was 101% (inactive).

As to `COCc1nc(NS(=O)(=O)c2ccc(N)cc2)nc(C)c1Br`, the growth is 114% (inactive).

Take `CCOC(=O)C(CCN(C)C)c1ccccc1` (stereo not given): the growth was 88.8% (inactive).

For `C=CCNc1nc(O)c(/C=C2\C=Nc3ncccc32)s1`, the growth was -14.5% (active).

`O=C(Nc1ccc(F)cc1)c1cc2cc(Nc3nc(-c4ccccc4)nc4ccccc34)ccc2oc1=O`: the growth was 102% (inactive).

Turning to `CC(=O)c1nn(-c2ccccc2)/c(=N\N=C\c2coc3ccc(F)cc3c2=O)s1`, the growth was 105% (inactive).

With `CCCCCCCC(=O)SCC/C=C/[C@@H]1CC(=O)NCc2cccc(n2)CN(Cc2ccc(Cl)cc2)CC(=O)N[C@@H](C(C)C)C(=O)O1`, the growth is 13% (inactive).

Take `NC1=NN=C2N(N)C(=O)c3cnn(-c4ccccc4)c3N2c2nc(-c3ccccc3)cc(-c3ccccc3)c21`: the growth is 105% (inactive).

In the case of `O=C1NC(=S)NC(=O)C1=Cc1cn(Cc2ccccn2)c2ccccc12`, the growth is 32.5% (inactive).

Turning to `OCCNCCNC(Cc1ccc(Cl)cc1)c1ccccc1` (stereo not given), the growth was 76.4% (inactive).

Consider `CC(=O)N1Cc2ccccc2C(C)Cc2cc(Cl)ccc21` (stereo not given), for which the growth is 111% (inactive).

Regarding `COc1cccc(/C=N/N=C(N)N)c1`, the growth is 122% (inactive).

As for `COc1ccc(CNc2nccnn2)cc1`, the growth is 69.9% (inactive).

As to `CCOC(=O)Nc1ccc2nc(-c3cscn3)[nH]c2c1`, the growth was 18.7% (inactive).

On to `Cc1ccc(C)c(/C=C2\CN(C(=O)OC(C)(C)C)C/C(=C\c3cc(C)ccc3C)C2=O)c1`, for which the growth is 10.7% (inactive).

For `CCCCCCCCCCCCNC(=O)N[C@H](C(=O)N[C@H]1/C=C/CCNC(=O)/C=C/[C@H](C)NC1=O)C(C)C`, the growth is -25.2% (active).

Turning to `O=c1ccn(C2OC(F)(CO)C(O)C2F)c(=O)[nH]1` (stereo not given), the growth is 114% (inactive).

For the molecule `O=C(Cc1n[nH]c(=O)c2ccccc12)OCc1c(Cl)cccc1Cl`, the growth is 33.7% (inactive).

With `COc1cccc2c(=O)c3c(sc12)c(NCCN(C)C)nc1ccccc13`, the growth was 15.1% (inactive).

For the molecule `N#C/C(=C\c1cccc2cnccc12)N1N=NC2C=CC=CC21` (stereo not given), the growth is 8.65% (active).

As for `Nc1cc2c(cc1Cl)C(=O)c1ccccc1C2=O`, the growth is 81% (inactive).

As for `C=CCS(C)(=O)=O`, the growth was 104% (inactive).

`O=COCCCc1ccccc1`: the growth was 106% (inactive).
